Measurements as given in PubChem BioAssay AID2253 (Southern Research Specialized Biocontainment Screening …, 2010).
The whole screen tested about 2,200 compounds, of which about 1,300 (59%) were called active. So high a share suggests a set chosen from earlier hits. A selection follows. Results with a measured potency or affinity are listed apart. Unmarked numbers belong to inactive results. The rule behind the calls is not given here.

assay: THP-1 cell cytotoxicity, dose response, cytotoxicity control for Salmonella PhoP regulon inhibitors, S. typhimurium screen hits (AID 2253); conditions: THP-1 viability, CellTiter-Glo luminescence, 72 h; series mostly up to 50 µM; viability: at the top concentration

**Q.** For O=C1c2ccccc2C(=O)N1CCCc1nc(-c2ccccn2)no1, which “viability” value is on record?
**A.** 114%

**Q.** Which “viability” value does the source give for O=C1c2ccccc2C(=O)N1Cc1nc(-c2ccccn2)no1 here?
**A.** 101%

**Q.** For CCOc1cc(CNn2cnnc2)ccc1OCC(=O)NC1CCCCC1, which “viability” value is on record?
**A.** 105%

**Q.** For O=C(COC(=O)/C=C/c1ccco1)Nc1cccc([N+](=O)[O-])c1, which “viability” value is on record?
**A.** 94.9%

**Q.** For Cc1ccccc1OCC(=O)N/N=C/c1ccco1, which “viability” value is on record?
**A.** 91.9%

**Q.** Which “viability” value does the source give for CCOC(=O)/C=C1\SCC(=O)N1CC(=O)NC1CCCCC1 here?
**A.** 91.7%

**Q.** Which “viability” value does the source give for Cc1cc(C)c(NC(=O)COc2ccccc2C(=O)Nc2ccc3c(c2)oc2ccccc23)c(C)c1 here?
**A.** 96.5%

**Q.** Which “viability” value does the source give for CCn1c(Cc2ccccc2)nnc1SCC(=O)Nc1ccc(S(N)(=O)=O)cc1 here?
**A.** 89.3%

**Q.** With N/C(=N\OC(=O)COc1ccc(Cl)cc1)c1cccnc1 as the compound, how does the “viability” value read?
**A.** 94.1%

**Q.** For c1ccc(CCNc2nc3ccccc3s2)cc1, which “viability” value is on record?
**A.** 85.5%

**Q.** Which “viability” value does the source give for Cc1ccc(C(=O)Oc2ccc(C(=O)COC(=O)c3cnccn3)cc2)cc1 here?
**A.** 84.2%

**Q.** Which “viability” value does the source give for COc1ccc(/C=C/C(=O)NCCc2nc3ccccc3[nH]2)cc1 here?
**A.** 92.5%

**Q.** For Nc1nnc(SCc2ccc(F)cc2Cl)s1, which “viability” value is on record?
**A.** 85.2%

**Q.** With O=C(CSc1nnc(-c2cccnc2)o1)OC1CCCCC1 as the compound, how does the “viability” value read?
**A.** 85.3%

**Q.** With C/C(=N/NC(=O)Cc1cccn1C)c1ccccc1 as the compound, how does the “viability” value read?
**A.** 83.9%

**Q.** Which “viability” value does the source give for Cc1oc(CC(C)C)c(CN)c1C(=O)O here?
**A.** 91%

**Q.** For Cn1c(-c2ccc(N)cc2)nc2ccccc21, which “viability” value is on record?
**A.** 80.5%

**Q.** For CCOc1ccccc1Nc1nc2ccccc2n2cnnc12, which “viability” value is on record?
**A.** 102%

**Q.** For CCCn1c(N)nc2ccccc21, which “viability” value is on record?
**A.** 92.3%

**Q.** Which “viability” value does the source give for CCCNC(=O)CN(C1CCCCC1)S(C)(=O)=O here?
**A.** 101%

**Q.** With COc1cc([N+](=O)[O-])ccc1NC(=O)CN(C)C as the compound, how does the “viability” value read?
**A.** 90.2%

**Q.** For O=C(CSc1n[nH]c(=O)[nH]c1=O)N/N=C/c1ccccc1, which “viability” value is on record?
**A.** 99.9%

**Q.** For CC1CCc2cc(F)cc3c(=O)c(C(=O)O)cn1c23 (stereo not given), which “viability” value is on record?
**A.** 95.9%

**Q.** Which “viability” value does the source give for CCN1C(=O)N/C(=C/c2ccc(Sc3ccc(C)cc3)o2)C1=O here?
**A.** 88.3%

**Q.** With COc1nsnc1NS(=O)(=O)c1ccc(NC(=S)NC(=O)c2cccnc2)cc1 as the compound, how does the “viability” value read?
**A.** 82.1% [at 25 µM]

**Q.** With COc1nccnc1NS(=O)(=O)c1ccc(NC(=S)NC(=O)c2cccnc2)cc1 as the compound, how does the “viability” value read?
**A.** 83.2%

**Q.** Which “viability” value does the source give for O=C(Nc1cccnc1)c1cc(F)cc(F)c1 here?
**A.** 83.5%

**Q.** For Cc1cccc(C(=O)NC(=S)Nc2ccc(N3CCOCC3)cc2)c1, which “viability” value is on record?
**A.** 80.9%

**Q.** With COC(=O)Cc1ccc(NC(=S)N2CCN(c3ccc(F)cc3)CC2)cc1 as the compound, how does the “viability” value read?
**A.** 103%

**Q.** With O=C(Nc1ccccc1)Oc1ccc[nH]c1=O as the compound, how does the “viability” value read?
**A.** 95.3%

**Q.** Which “viability” value does the source give for CCCOc1ccc(C(=O)N2CCCC2C(=O)O)cc1 (stereo not given) here?
**A.** 102%

**Q.** With CC(C)Nc1cc(C(F)(F)F)nc(-c2ccccn2)n1 as the compound, how does the “viability” value read?
**A.** 84.2%

**Q.** For O=C(Nc1ccccn1)NC1CCCCC1, which “viability” value is on record?
**A.** 88.2%

**Q.** With O=C(Nc1ccsc1C(=O)NC1CCCCC1)c1ccccc1 as the compound, how does the “viability” value read?
**A.** 84.2%

**Q.** Which “viability” value does the source give for COc1ccccc1NCCC(=O)OCC(=O)NC1CCCCCC1 here?
**A.** 100%

**Q.** Which “viability” value does the source give for O=S(=O)(c1ccc(NC(=S)Nc2ccc3c(c2)OCO3)cc1)N1CCOCC1 here?
**A.** 82.4%

**Q.** With C/C(=N\NC(=O)c1ccccc1)c1ccc2c(c1)OCO2 as the compound, how does the “viability” value read?
**A.** 83.2%

**Q.** Which “viability” value does the source give for COc1ccc(-c2cc(C(=O)Nc3ccc(S(=O)(=O)Nc4ncccn4)cc3)c3ccccc3n2)cc1 here?
**A.** 81.1%

**Q.** With O=C(Nc1nccs1)c1cc(-c2ccco2)nc2ccccc12 as the compound, how does the “viability” value read?
**A.** 98.7%

**Q.** With N#CCCN(C(=O)CN1C(=O)NC2(CCCC2)C1=O)c1ccccc1F as the compound, how does the “viability” value read?
**A.** 92.2%

**Q.** With c1ccc(CSc2nnc(-c3ccncc3)o2)cc1 as the compound, how does the “viability” value read?
**A.** 97.8%

**Q.** Which “viability” value does the source give for O=C(CSc1nnc(Cc2ccccc2)o1)NCCc1ccccc1 here?
**A.** 98.5%

**Q.** With O=C(NCCc1ccccc1)c1ccc2nc(-c3ccco3)c(-c3ccco3)nc2c1 as the compound, how does the “viability” value read?
**A.** 87.4%

**Q.** Which “viability” value does the source give for CCn1cc(C(=O)O)c(=O)c2cc(F)c(N3CCN(C(=S)NC(=O)c4cccc(F)c4)CC3)cc21 here?
**A.** 101%

**Q.** With Cc1ccc(C(=O)c2ccccc2C(=O)O)c(O)c1 as the compound, how does the “viability” value read?
**A.** 93.6%

**Q.** Which “viability” value does the source give for Cc1cc(C)cc(-n2c(C)cc(C=C(C#N)C#N)c2C)c1 here?
**A.** 108%

**Q.** For CCN(c1ccc(OCC(=O)OCC(=O)Nc2ccc(F)c(F)c2F)cc1)S(=O)(=O)c1ccccc1, which “viability” value is on record?
**A.** 93.2%

**Q.** For NC1CCN(c2nc3c(cc2F)c(=O)c(C(=O)O)cn3-c2ccc(F)cc2F)C1 (stereo not given), which “viability” value is on record?
**A.** 96.4%

**Q.** For CCOC(=O)C1=C(C)NC(=S)NC1c1ccc(OC(=O)c2ccco2)cc1 (stereo not given), which “viability” value is on record?
**A.** 80.1%

**Q.** For CCNC(=O)NC1(C(=O)Nc2ccc3c(c2)OCCO3)CCCCC1, which “viability” value is on record?
**A.** 102%

**Q.** With O=C(Nc1nc2ccc(SC(F)F)cc2s1)c1ccc2c(c1)S(=O)(=O)c1ccccc1C2=O as the compound, how does the “viability” value read?
**A.** 92%

**Q.** With Cc1nn(C)c(C)c1S(=O)(=O)N1CCC(C(=O)NC2CCCCC2)CC1 as the compound, how does the “viability” value read?
**A.** 87.9%

**Q.** For Cc1cccc(N2CCN(CC(=O)Nc3nccs3)CC2)c1C, which “viability” value is on record?
**A.** 94.7% [at 25 µM]

**Q.** Which “viability” value does the source give for O=c1cc(Cc2ccccc2)[nH]c(=S)[nH]1 here?
**A.** 89.9%

**Q.** For CC1CCc2c(N3CCC(O)CC3)c(F)cc3c(=O)c(C(=O)O)cn1c23 (stereo not given), which “viability” value is on record?
**A.** 81.6%

**Q.** With CC1(C)CC(=O)C=C(Nc2ccc(Br)cn2)C1 as the compound, how does the “viability” value read?
**A.** 91.2%

**Q.** With Cc1nn(CCOc2ccccc2)c(=O)n1-c1ccc(F)cc1 as the compound, how does the “viability” value read?
**A.** 101%

**Q.** With CCCn1c(NCCO)nc2ccccc21 as the compound, how does the “viability” value read?
**A.** 96.2%

**Q.** For CCCn1c(/N=C/c2ccc3c(c2)OCO3)nc2ccccc21, which “viability” value is on record?
**A.** 102%

**Q.** Which “viability” value does the source give for CC(Cl)C(=O)NNc1cccc(Cl)n1 (stereo not given) here?
**A.** 90.3%
